# Data reported in PubChem BioAssay (NCATS).
# Inconclusive results are not listed. Active and inactive are the calls of the source. Unless noted, no rule for the calls is given here.
# Legend:
# [1] = qHTS profiling of the MIPE4 collection as inhibitors of Plasmodium falciparum (3D7) proliferation (AID 743344);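 also: scaled between DMSO vehicle wells and 0.29 µM artemisinin as full inhibition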; details: P. falciparum 3D7 in erythrocytes, SYBR Green DNA fluorescence, 72 h; at 28.5 µM unless noted
# In short: (§1)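 Erythrocytes infected with P. falciparum (0.3% parasitemia, 2.5% hematocrit) incubated with compounds 72 h at 37 C, 5% CO2. Lysis with saponin/Triton buffer containing SYBR Green I, overnight at room temperature in the dark; DNA fluorescence (485/535 nm) normalised to 0.29 uM artemisinin and DMSO.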
# [2] = qHTS profiling of the MIPE4 collection as inhibitors of Plasmodium falciparum (DD2) proliferation (AID 743345); details: P. falciparum Dd2 in erythrocytes, SYBR Green DNA, 72 h; at 28.5 µM unless noted
# In short: as §1
# [3] = qHTS profiling of the MIPE4 collection as inhibitors of Plasmodium falciparum (DD2) proliferation (Rep 2) (AID 743346); details: P. falciparum Dd2 in erythrocytes, SYBR Green DNA, 72 h; at 28.5 µM unless noted
# In short: as §1
# [4] = qHTS profiling of the MIPE4 collection as inhibitors of Plasmodium falciparum (HB3) proliferation (AID 743347);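 also: plate controls were DMSO vehicle wells for no effect and artemisinin wells for full effect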; details: P. falciparum HB3 in erythrocytes, SYBR Green DNA, 72 h; at 28.5 µM unless noted
# In short: as §1
# [5] = High-throughput drug toxicity screening in the BPDCN cell line Gen2.2 (AID 1224824); details: Gen2.2 BPDCN cells; at 45.8 µM (top of the series) unless noted
# In short: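 Gen2.2 cells, 500 per well in phenol red-free RPMI with 10% FBS, exposed to compounds 48 h at 37 C, 5% CO2; viability by CellTiter-Glo luminescence. Percent activity scaled to DMSO (100%) and 9.2 uM bortezomib final (0%).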
# [6] = High-throughput drug toxicity screening in the BPDCN cell line Cal-1 (AID 1224825); details: Cal-1 BPDCN cell viability, qHTS; at 45.8 µM (top of the series) unless noted
# In short: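 Cal-1 cells, 500 per well in phenol-red-free RPMI with 10% FBS, exposed to compounds for 48 hours at 37C, 5% CO2. Viability read by CellTiter-Glo luminescence; percent activity normalized to DMSO (100%) and 9.2 uM bortezomib final (0%).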
# [7] = qHTS assay for measurement of the activity of small molecule inhibitors on Zika virus induced Caspase-3 activity in human iPSC derived neural progenitor cells (hNPCs) (AID 1224857; active = well fitted curve in the direction sought with a large enough effect; an effect the other way counts as inactive or inconclusive; also: nearly all actives have a fitted effect of over 65% in size; also: potency is read from the fitted curve at half-maximal effect)
# In short: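 hNPCs seeded 350 cells/well, cultured 16–20 h; compounds added 1 h before ZIKV (2 FFU/cell), 37 C 6 h. Caspase-Glo 3/7 luminescence after 30 min RT; % inhibition from induction scaled to uninfected (0%) and infected (100%) wells.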
# [8] = qHTS assay for measurement of the activity of small molecule inhibitors on Zika virus induced Caspase-3 activity in human astrocytoma cells (AID 1224859; active = well fitted curve in the direction sought with a large enough effect; an effect the other way counts as inactive or inconclusive; also: potency is read from the fitted curve at half-maximal effect)
# In short: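 Luminescence read-out (Caspase-Glo 3/7, 30 min RT) of caspase activity in SNB-19 cells infected 6 h with ZIKV, 2 FFU/cell, after 1 h compound pretreatment; % inhibition from induction normalised to uninfected (0%) and infected (100%) wells.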
# [9] = qHTS Screen of the MIPE 4.0 Collection Against Ewings Sarcoma (RDES) (AID 1259252; active = well fitted curve in the direction sought with a large enough effect; an effect the other way counts as inactive or inconclusive; also: potency is read from the fitted curve at half-maximal effect; nearly all actives have a fitted effect of over 35% in size)
# In short: (§2)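 Viability screen: 48 h incubation at 37C, 95% humidity, 5% CO2 with serially titrated compound, followed by CellTiter-Glo readout.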
# [10] = qHTS Screen of the MIPE 4.0 Collection Against Ewings Sarcoma (TC32) (AID 1259256; active = well fitted curve in the direction sought with a large enough effect; an effect the other way counts as inactive or inconclusive; also: nearly all actives have a fitted effect of over 45% in size; also: potency is read from the fitted curve at half-maximal effect)
# In short: as §2
# [11] = qHTS Screen of the MIPE 4.0 Collection Against Ewings Sarcoma (TC71) (AID 1259253; active = well fitted curve in the direction sought with a large enough effect; an effect the other way counts as inactive or inconclusive; also: nearly all actives have a fitted effect of over 40% in size; also: potency is read from the fitted curve at half-maximal effect)
# In short: as §2
# [12] = qHTS Screen of the MIPE 4.0 Collection Against Ewings Sarcoma (EW8) (AID 1259255; active = well fitted curve in the direction sought with a large enough effect; an effect the other way counts as inactive or inconclusive; also: nearly all actives have a fitted effect of over 35% in size; also: potency is read from the fitted curve at half-maximal effect;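 as to viability: 100% = DMSO-treated cells and 0% = medium-only wells without cells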)
# In short: as §2
# [13] = qHTS assay to identify small molecule inhibitors of chordoma cells - UCH-1 (AID 1259355; active = well fitted curve in the direction sought with a large enough effect; an effect the other way counts as inactive or inconclusive; also: % is scaled to controls: 0 for no effect and ±100 for the full control effect; nearly all actives have a fitted effect of over 55% in size)
# In short: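 Cells (800/well) were seeded and left overnight at 37 C, 5% CO2, then treated with drugs at 15 concentrations plus a combination mix of auranofin, camptothecin, doxorubicin, rubitecan and topotecan. Viability after 48hr was read by CellTiter-Glo luminescence.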
# [14] = qHTS assay to identify small molecule inhibitors of chordoma cells - UCH-2 (AID 1259356; active = well fitted curve in the direction sought with a large enough effect; an effect the other way counts as inactive or inconclusive; also: % is scaled to controls: 0 for no effect and ±100 for the full control effect)
# [15] = qHTS profiling for inhibitors of Plasmodium falciparum (HB3) proliferation (AID 743324; active = well fitted curve in the direction sought with a large enough effect; an effect the other way counts as inactive or inconclusive;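 also: 100% = DMSO vehicle wells and 0% = artemisinin-treated control wells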); details: Plasmodium falciparum HB3 blood-stage proliferation; at 28.7 µM (top of the series) unless noted
# In short: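 P. falciparum HB3 grown in erythrocytes (0.3% parasitemia, 2.5% hematocrit final) with compound for 72 h at 37 C, 5% CO2. Parasite DNA detected by SYBR Green after saponin/triton lysis overnight; normalized to 0.29 uM artemisinin and DMSO.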
# [16] = Identifying Small Molecule Inhibitors of Pancreatic Cancer Stem Cells (A2780, Spheroid) (AID 1259357; active = well fitted curve in the direction sought with a large enough effect; an effect the other way counts as inactive or inconclusive;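 also: potency is read from the fitted curve at half-maximal effect; compound exposure lasted 48 h before the ATP luminescence read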); details: Potency: A2780 spheroid viability
# In short: (§3)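 Pre-formed 14-day tumor spheroids or adherent cells dosed and incubated 48 h, 37C, 5% CO2. Viability assessed by CellTiter-Glo.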
# [17] = Identifying Small Molecule Inhibitors of Pancreatic Cancer Stem Cells (SN12C, Spheroid) (AID 1259360; active = well fitted curve in the direction sought with a large enough effect; an effect the other way counts as inactive or inconclusive; also: potency is read from the fitted curve at half-maximal effect); details: Potency: SN12C spheroid viability
# In short: as §3
# [18] = Identifying Small Molecule Inhibitors of Pancreatic Cancer Stem Cells (A278, Adherent) (AID 1259361; active = well fitted curve in the direction sought with a large enough effect; an effect the other way counts as inactive or inconclusive;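 also: viability read after 48 h compound exposure; nearly all actives have a fitted effect of over 35% in size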)
# In short: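 Monolayer and spheroid cultures are compared. Spheroids form over 14 days in stem cell medium on hydrogel-coated low-attachment plates, then are exposed to compound for 48 h before CellTiter-Glo luminescence.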
SMILES,"parasite growth, % of DMSO control [1]","parasite growth remaining, % of DMSO control (lower = more inhibition) [2]","parasite growth, % of control (lower = inhibition) [3]","growth, % of control [4]","cell viability, % of control (lower = more cytotoxic) [5]",viability (% of control) [6],Potency [7],Potency [8],Potency [9],Potency [10],Potency [11],Potency [12],outcome [13],outcome [14],"remaining proliferation (% of control), lower = more inhibition [15]",Potency [16],Potency [17],IC50 (viability decrease) [18]
Cc1cccc(-c2[nH]c(C(C)(C)C)nc2-c2ccc3c(c2)OCO3)n1,9.08%,19.7%,10.1%,8.33%,235%,17.9%,inactive,inactive,8.33 µM (active),10.5 µM (active),–,–,–,–,–,–,–,–
C=CC(=O)Nc1cccc(Sc2nc(Nc3ccc(N4CCN(C)CC4)cc3)ncc2Cl)c1,4.12%,10.2%,6.26%,1.99%,8.4%,2.56%,inactive,inactive,18.7 µM (active),–,–,–,–,–,–,–,–,–
COc1cc2c(cc1OC)[C@@H]1Cc3ccc(OC)c(OC)c3CN1CC2,25.7%,36.6%,26.7%,11.1%,132%,20.2%,inactive,inactive,7.43 µM (active),–,–,–,–,–,–,–,–,–
CO[C@H]1/C=C\O[C@@]2(C)Oc3c(C)c(O)c4c(O)c(c(C=NN5CCN(C6CCCC6)CC5)c(O)c4c3C2=O)NC(=O)C(C)=CC=C[C@H](C)[C@H](O)[C@@H](C)[C@@H](O)[C@@H](C)[C@H](OC(C)=O)[C@H]1C,4.38%,6.13%,8.54%,2.45%,1.16%,0.727%,inactive,inactive,0.0418 µM (active),inactive,–,–,–,–,–,–,–,–
CC1CCN(c2cc(N3CCN(C)CC3)ccc2NC(=O)c2cc(C#N)c[nH]2)CC1,–,80.6%,36.9%,50.4%,107%,104%,inactive,inactive,26.4 µM (active),–,–,–,–,–,–,–,–,–
C[C@@H](NC(=O)c1ncnc(N)c1Cl)c1ncc(C(=O)Nc2cc(C(F)(F)F)c(Cl)cn2)s1,63.1%,87.8%,58.8%,60.9%,2.67%,66.8%,inactive,inactive,23.5 µM (active),23.5 µM (active),–,–,–,–,–,–,–,–
COc1ccnc(CS(=O)c2nc3ccc(OC(F)F)cc3[nH]2)c1OC (stereo not given),58.5%,95.8%,99%,91%,282%,108%,inactive,inactive,–,inactive,inactive,inactive,inactive,inactive,–,–,–,–
Nc1ncnc2c1c(-c1cccc(OCc3ccccc3)c1)cn2C1CC(CN2CCC2)C1 (stereo not given),31.5%,30.5%,–,12.8%,26.4%,44.4%,inactive,inactive,20.9 µM (active),4.69 µM (active),–,–,–,–,–,–,–,–
Nc1ccn([C@@H]2O[C@H](CO)[C@@H](O)[C@H]2O)c(=O)n1,89.8%,97.8%,117%,108%,86.2%,11.3%,inactive,inactive,–,–,0.0332 µM (active),0.0935 µM (active),–,–,–,–,–,–
CON(C)C(=O)N1N=C(c2cc(F)ccc2F)S[C@]1(CCCN)c1ccccc1,13.1%,10.1%,18.3%,8.3%,16.8%,7.01%,inactive,inactive,–,inactive,inactive,inactive,–,–,–,–,–,–
C[C@@H](O[C@H]1OCCN(Cc2n[nH]c(=O)[nH]2)[C@@H]1c1ccc(F)cc1)c1cc(C(F)(F)F)cc(C(F)(F)F)c1,26.5%,52.9%,66.5%,34.2%,39.1%,16.1%,8.33 µM (active),inactive,–,–,20.9 µM (active),26.4 µM (active),–,–,9.06%,18.7 µM (active),20.9 µM (active),16.6 µM (active)
O=C(Nc1ccc(OC(F)(F)F)cc1)c1sccc1NCc1ccnc2ccccc12,57%,85.7%,82.6%,67.5%,42.4%,11.5%,5.9 µM (active),6.62 µM (active),–,18.7 µM (active),16.6 µM (active),18.7 µM (active),–,–,58.1%,–,23.5 µM (active),20.9 µM (active)
O=C1CCCC(=O)C1C(=O)c1ccc(C(F)(F)F)cc1[N+](=O)[O-],90.1%,103%,114%,93.4%,124%,101%,inactive,inactive,–,–,23.5 µM (active),inactive,–,–,–,–,–,–
CCN(CCO)CCCOc1ccc2c(Nc3cc(CC(=O)Nc4cccc(F)c4)[nH]n3)ncnc2c1,9.18%,11.6%,17.8%,6.77%,90.4%,15.3%,inactive,inactive,–,0.059 µM (active),0.166 µM (active),0.0833 µM (active),–,–,–,–,–,–
Cc1ccccc1-n1c(Cn2nc(-c3cccc(O)c3)c3c(N)ncnc32)nc2cccc(C)c2c1=O,6.67%,8.31%,15%,9.11%,5.88%,10.5%,inactive,inactive,–,–,9.35 µM (active),16.6 µM (active),–,–,–,–,–,–
CC(C)C[C@H](NC(=O)c1cc2ccccc2s1)C(=O)N1CCN(C(=O)[C@H](CO)NS(=O)(=O)c2ccc(Cl)cc2Cl)CC1,11.1%,47.5%,20.2%,10.7%,29.4%,67%,inactive,inactive,–,23.5 µM (active),23.5 µM (active),20.9 µM (active),–,–,5.88%,–,–,–
CN(C)S(=O)(=O)c1ccc2c(c1)C(=Cc1cc3c([nH]1)CCCC3)C(=O)N2,–,22.5%,30%,8.5%,119%,35.3%,inactive,inactive,–,3.72 µM (active),9.35 µM (active),8.33 µM (active),–,–,–,–,–,–
